# DRD3 antagonist: qHTS of D3 Dopamine Receptor Antagonist: qHTS; D3R cells, DiscoveRx beta-arrestin luminescence, antagonist mode; active compounds read low; max response, negative = inhibition, %; actives 2.5% (n = 360,000); AID 652054, 2013; in the data active = max response below about -50%; inconclusive = no clear call, values can overlap the other calls; note: % is set by controls: 0 for no effect and ±100 for the full control effect
#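 Cells expressing the human receptor were seeded at 1500 cells/well, incubated overnight at 37 degrees C in 5% CO2, then exposed to library compounds with dopamine controls for 90 minutes at 37 degrees C before luminescent detection.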
# D1 potentiator: Potentiators of Human D1 Dopamine Receptor: qHTS; HEK293 TREx D1 cells, calcium flux, dopamine EC20 potentiation; potentiation, % at 10 µM; actives 0.036% (n = 360,000); AID 504651, 2011; in the data active = potentiation above about 30%; note: 0% is about no effect
# Target sequence (P21728 whole entry, looked up): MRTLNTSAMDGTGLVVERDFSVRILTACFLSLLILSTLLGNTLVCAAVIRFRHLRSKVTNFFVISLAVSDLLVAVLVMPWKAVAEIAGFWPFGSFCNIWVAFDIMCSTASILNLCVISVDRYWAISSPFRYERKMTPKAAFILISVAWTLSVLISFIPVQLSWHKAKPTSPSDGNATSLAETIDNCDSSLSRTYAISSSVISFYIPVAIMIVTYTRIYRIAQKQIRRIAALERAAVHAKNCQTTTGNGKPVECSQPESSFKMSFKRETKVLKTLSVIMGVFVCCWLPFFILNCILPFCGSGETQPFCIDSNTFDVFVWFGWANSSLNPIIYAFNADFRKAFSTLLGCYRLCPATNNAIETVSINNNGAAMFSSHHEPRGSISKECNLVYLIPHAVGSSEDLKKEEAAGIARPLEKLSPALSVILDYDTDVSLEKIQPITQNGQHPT
# DRD3 agonist: qHTS of D3 Dopamine Receptor Agonist: qHTS | actives 0.58% (n = 410,000) | D3R DiscoveRx beta-arrestin cells, luminescence, 90 min | max activation, %; in the data active = max activation above about 30%; note: 0% is about no effect
#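 Agonist mode: compounds and dopamine controls were applied to plated cells for 90 min at 37 degrees C after an overnight attachment at 1500 cells/well. Luminescent read-out followed 30 - 60 minutes at room temperature with DiscoveRx detection reagent.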
# BCR signal inh: qHTS Assay to Find Inhibitors of Chronic Active B-Cell Receptor Signaling | Potency, µM (highest dose often 46.1 µM), without a hit: at the highest dose activity change, negative = inhibition, actives largely listed as inhibitors | actives 0.05% (n = 340,000) | ABC-DLBCL IkBa-CBG/CBR reporter, luminescence ratio, 4 h; active = well fitted inhibition curve with a large enough effect in the signal ratio, with a control signal flat, not every such curve was filed as active; inconclusive = small, poorly fitted or top-dose-only effect, or effect the other way, or a change in a side signal; the % refers to the signal ratio;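 note: potency is the fitted concentration of half-maximal effect; plate controls were basal doxycycline-induced cells for no effect and cells given 10 µM MG132 for full effect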
#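 TMD8 ABC-DLBCL cells carrying doxycycline-inducible green luciferase fused to IkappaBalpha plus unfused red luciferase were exposed to compounds (up to 46 uM) for 4 hrs at 37C. Activity came from the overlap-corrected green/red luminescence ratio.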
# D1 ag: Allosteric Agonists of the Human D1 Dopamine Receptor: qHTS | HEK293 T-REx D1 cells, calcium flux, agonist mode | activation, % at 2 µM | actives 1% (n = 360,000) | AID 504660, 2011; in the data active = activation above about 30%; note: 0% is about no effect
#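 Agonism was scored from calcium flux recorded over 180 s (1 read/s) after pintool compound addition, following a 10-cycle baseline. Cells were inducible force-coupled HEK293 TREx D1, plated overnight at 30 C and loaded with no-wash calcium dye.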
# D1 antagonist: Antagonist of Human D 1 Dopamine Receptor: qHTS; D(1A) dopamine receptor (Homo sapiens), P21728; HEK293 TREx D1 cells, calcium flux, dopamine EC80; active compounds read low; activity change, negative = inhibition, % at 10 µM; actives 3.2% (n = 360,000); AID 504652, 2011; in the data active = activity change below about -30%; note: % is set by controls: 0 for no effect and ±100 for the full control effect
#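 Cells carrying a force-coupled, tetracycline-inducible human D1 receptor report calcium flux. Each well gets a 10 s baseline, compound with 180 s monitoring, then an EC80 dopamine stimulus with a second 180 s kinetic read.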
# The depositor's hits bear a star; ? = inconclusive; . = no result given. In the library only some 6% were active in any assay of this set; here they are far more common.
SMILES,DRD3 antagonist,D1 potentiator,DRD3 agonist,BCR signal inh,D1 ag,D1 antagonist
CC1=C(C(=O)Nc2cccc(C(F)(F)F)c2)C2(CCCCCC2)OC1=O,.,-4,-7,.,32*,-27
Cc1ccc(C(OCC(O)CNC(C)c2ccccc2)c2ccccc2)cc1 (configuration not stated),-7,4,0,?,14,-38*
O=[N+]([O-])c1cc(C(F)(F)F)cc([N+](=O)[O-])c1NCCNC(=S)Nc1ccc(Cl)c(Cl)c1,-17,0,-8,?,11,-32*
O=C(Nc1cccc([N+](=O)[O-])c1)C1CCN(C(=O)Cc2ccccc2)CC1,?,-3,-19,-1%,7,-30*
COc1ccc(NC(=O)C2=C(C)C(=O)OC23CCN(C(C)C)CC3)cc1Cl,.,-5,0,.,5,-18
O=c1n(-c2ccccc2)c(=O)n2n1CCCC2,?,0,42*,8%,0,12
Cc1ncc(CO)c(CNc2ccc(Oc3ccccc3)cc2)c1O,20,-8,2,-7%,10,-37*
CCCCNC(=O)COC(=O)c1c2c(nc3ccccc13)/C(=C/c1cccs1)CC2,11,-5,69*,?,7,-1
Cc1ccc(NC(=O)Nc2ccc3snnc3c2)cc1C,.,-3,1,.,30,-29
C#CCOCCOCCOCCNc1nc(N2CCN(C(=O)CCCCCCCCCCNC(=O)Cn3cc(CCCCCN)nn3)CC2)nc(N2CCN(C(=O)CCCCCCCCCCNC(=O)[C@H]([C@@H](C)CC)n3cc(CCCCN=C(N)N)nn3)CC2)n1,-63*,-4,-34,?,2,12
COCCCN1C(=O)c2[nH]nc(-c3ccccc3O)c2C1c1ccc(OCc2ccccc2)cc1 (configuration not stated),.,2,3,.,0,-24
O=C1NC[C@@H](c2ccccc2)OC(=O)[C@H](Cc2ccc(F)cc2)C/C=C\C[C@@H]1CC(=O)N(CCO)Cc1ccccc1,-67*,.,-34,?,.,.
Cc1cccnc1C(NC(=O)C1CCN(CCCOc2ccccc2)CC1)c1ccc(F)cc1 (configuration not stated),-105*,.,-27,.,.,.
CCc1nnc(SCc2nc(-c3ccccc3F)oc2C)c2cc3sccc3n12,.,-4,-7,.,4,3
Cc1c(Cl)cccc1-c1ccc(CNCCSc2nnnn2-c2ccccc2)o1,.,4,-21,.,8,0
C=C(C)C(=O)OCC(O)COc1ccc(C(C)(C)c2ccc(OCC(O)COC(=O)C(=C)C)cc2)cc1 (configuration not stated),66,-3,71*,?,18,-13
CCOC(=O)c1c(S(=O)(=O)N2CCN(c3cc(Cl)ccc3C)CC2)c(C)n(C)c1C,.,-8,-18,.,6,6
CCOc1ccc(C(=O)Nc2cccc(OCc3cc(=O)n4ccccc4n3)c2)cc1,.,-3,-12,.,-2,-17
Cc1cccc(CNC(=O)Cn2nc(C)n3c(cc4cc(F)ccc43)c2=O)c1,.,-4,2,.,0,-5
CCN1CCN(c2sc(S(C)(=O)=O)nc2S(=O)(=O)c2ccc(C)cc2)CC1,-20,-2,-6,-12%,0,4
C=C[C@]1(C)C[C@@H](OC(=O)CSC(C)(C)CNC(=O)[C@H](N)C(C)C)[C@]2(C)[C@H](C)CC[C@]3(CCC(=O)[C@H]32)[C@@H](C)[C@@H]1O,.,.,-2,.,.,.
COc1cccc(/C(O)=C/c2nc3ccc(C(=O)NCCc4cccc(C)c4)cc3[nH]c2=O)c1,9,-8,1,?,46*,-41*
CC(=O)c1ccc(NC(=O)CN2CCC(C(=O)c3ccc(F)cc3)CC2)cc1,?,-3,-16,0%,2,1
CC1CN(CCOc2ccccc2C(C)C)CC(C)O1 (configuration not stated),-69*,-2,-26,3%,1,-13
COC(=O)c1sccc1S(=O)(=O)Nc1ccc(C(O)(C(F)(F)F)C(F)(F)F)cc1,-19,.,-1,.,.,.
SMILES,DRD3 antagonist,D1 potentiator,DRD3 agonist,BCR signal inh,D1 ag,D1 antagonist
Cc1onc(-c2ccccc2)c1C(=O)Nc1nc(-c2ccccc2)cs1,-56*,-12,6,?,4,-5
CCn1c(O)c(/C=C/C=C/C=Nc2ccccc2)sc1=S,-30,-1,-16,0%,8,0
CN(Cc1ccc(Cl)c(Cl)c1)C(=O)c1ccccc1SCC(=O)N1CCCC1,7,-2,-3,-9%,5,2
S=C(Nc1ccc2c(c1)OCO2)NC1CCN(Cc2ccccc2)CC1,-65*,-12,-59,?,9,-38*
O=C(NCCN1CCOCC1)N1c2ccccc2Sc2ccccc21,-53*,-5,-17,-2%,1,-1
CC(=O)CSc1nc2nccnc2[nH]1,0,.,-8,.,.,.
CC[C@@H](CO)NCCN[C@@H](CC)CO,.,.,2,.,.,.
COc1ccc(CC2(CO)CCN(Cc3ccc4nsnc4c3)CC2)cc1,-73*,-6,-25,12%,4,4
O=C(OCC(=O)N1CCCc2ccccc21)c1cnc(Cl)c(Cl)c1,-28,0,1,?,41*,4
Cc1nc2c(-c3ccccc3)c[nH]n2c(=O)c1Cc1ccccc1,-9,.,-5,?,36*,-20
CSc1ccc(CN2CCc3c([nH]c4ccccc34)C2)cc1,?,-5,-11,?,0,2
COc1ccc(S(=O)(=O)N2CCCCC2)cc1NC(=O)CCNC(=O)c1ccccc1Cl,-1,-3,-2,-1%,1,-70*
COC(=O)C1CC2=C(CCCC2=O)N(Cc2ccccc2)C1=O (configuration not stated),-11,.,8,.,.,.
CCn1ncc(/C=N/N=C2\CCC3C4CCc5cc(O)ccc5C4CCC23C)c1C (configuration not stated),88,-2,34*,15%,7,9
COc1ccc(NC2=Nc3ccccc3CC2)cc1,-56*,-7,-34,?,2,2
COc1cccc(C2C=C(c3ccc(Br)s3)Nc3ncnn32)c1OC (configuration not stated),-12,-1,3,2%,48*,-10
O=C1COC(c2ccccc2O)=NN1CCCl,0,.,-11,.,.,.

# Screens deposited in PubChem by National Center for Advancing Translational Sciences (NCATS).
